Laboratory results reported in PubChem BioAssay (Tox21).
Results filed as inconclusive are left out. A call without a number means that no potency is given here. Active and inactive are the calls of the source. The call rests on the fitted dose curve; in most records, active means well fitted inhibition curve with a large enough effect in the repeat runs; inconclusive means weak or mixed curves; inactive means no such curve, though single readings can be large or run the other way. Positions of bridges follow the written chain, without caps; N, C: chain ends. Non-standard residues stand in square brackets, D forms with d. Residues, ends and D or L forms follow the SMILES beside them. *: point of attachment. X1 = CC[C@@H](C)[C@@H](N)C1=N[C@H](C(=O)*)CS1; d(aIle) = CC[C@H](C)[C@@H](N)C(=O)O; dOrn = NCCC[C@@H](N)C(=O)O

Assay: qHTS assay to identify small molecule antagonists of the thyroid receptor (TR) signaling pathway (AID 743065); further: nearly all actives have a fitted effect of over 55% in size
Details: GH3.TRE-Luc, T3-stimulated luciferase inhibition, 23.5 h; series mostly up to 70.3 µM
How it was run: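 GH3.TRE-Luc rat pituitary cells (two TREs driving luciferase) were dosed with compound, then stimulated with 1 nM T3 (final) for 23.5 h at 37 C. ONE-Glo luminescence was the read-out, with CellTiter-Fluor fluorescence as the cytotoxicity counter-screen.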

Row | Structure (SMILES) | Potency
1 | C/C(=C\C(=O)OCCCCCCCCC(=O)O)C[C@@H]1OC[C@H](C[C@@H]2O[C@H]2[C@@H](C)[C@H](C)O)[C@@H](O)[C@H]1O | inactive
2 | CC(C)[C@H](NC(=O)[C@H](CC(=O)O)NC(=O)[C@H](CCCCN)NC(=O)[C@@H](N)CCCN=C(N)N)C(=O)N[C@@H](Cc1ccc(O)cc1)C(=O)O (H-RKDVY-OH) | inactive
3 | NC(=O)[C@@H]1CCCN1C(=O)[C@H](Cc1cnc[nH]1)NC(=O)[C@@H]1CCC(=O)N1 | inactive
4 | CC[C@H]1OC(=O)[C@H](C)C(=O)[C@H](C)[C@@H](O[C@@H]2O[C@H](C)C[C@H](N(C)C)[C@H]2O)[C@](C)(OC)C[C@@H](C)C(=O)[C@H](C)[C@H]2N(CCCCn3cnc(-c4cccnc4)c3)C(=O)O[C@]12C | inactive
5 | C[N+](C)(C)CCOP(=O)(O)OP(=O)([O-])OC[C@H]1O[C@@H](n2ccc(N)nc2=O)[C@H](O)[C@@H]1O | inactive
6 | Cc1cnc(C(=O)O)c[n+]1[O-] | inactive
7 | C=CC1=C(C(=O)O)N2C(=O)[C@@H](NC(=O)/C(=N/OCC(=O)O)c3csc(N)n3)[C@H]2SC1 (stereo in doubt) | inactive
8 | O=P(O)(O)C(O)(Cn1ccnc1)P(=O)(O)O | inactive
9 | C=CC[N+]1([C@H]2C[C@H]3[C@@H]4CC[C@H]5C[C@H](O)[C@@H](N6CCOCC6)C[C@]5(C)[C@H]4CC[C@]3(C)[C@H]2OC(C)=O)CCCC1 | inactive
10 | CC[C@@H](C)[C@@H](N)C1=N[C@H](C(=O)N[C@@H](CC(C)C)C(=O)N[C@@H](CCC(=O)O)C(=O)N[C@@H](C(=O)N[C@@H]2CCCCNC(=O)[C@@H](CC(N)=O)NC(=O)[C@@H](CC(=O)O)NC(=O)[C@@H](Cc3cnc[nH]3)NC(=O)[C@@H](Cc3ccccc3)NC(=O)[C@@H]([C@H](C)CC)NC(=O)[C@@H](CCCN)NC2=O)[C@@H](C)CC)CS1 (X1-LE[d(aIle)][dK][dOrn][dI][dF][dH][dD][dN]; lactam 4-C) | inactive
11 | Nc1cc(Cl)c(NC2=NCCN2)c(Cl)c1 | inactive
12 | CCOc1ccc(NC(=S)Nc2ccc(OCC)cc2)cc1 | inactive
13 | CCc1ncnc2cc(OC)c(OC)cc12 | inactive
14 | Cc1cc(=O)c(C(=O)N[C@@H](C(=O)N[C@@H]2C(=O)N3C(C(=O)O)=C(CSc4nnnn4C)CS[C@H]23)c2ccc(O)cc2)c[nH]1 | inactive
15 | CC12CCC(C[N+](C)(CCC[N+](C)(C)C)C1)C2(C)C (configuration not stated) | inactive
16 | CN1C(=O)C[C@@H](C(=O)N[C@@H](Cc2cnc[nH]2)C(=O)N2CCC[C@H]2C(N)=O)NC1=O | inactive
17 | COC(=O)[C@H]1[C@H]2C[C@H]3c4[nH]c5ccccc5c4CCN3C[C@H]2CC[C@@H]1O | inactive
18 | CC[C@@H](C)[C@H](N)C(=O)O | inactive
19 | C/C(=C(/CCO)SSCC1CCCO1)N(C=O)Cc1cnc(C)nc1N (configuration not stated) | inactive

Row | Structure (SMILES) | Potency
20 | C=C(Nc1ccc(OCC)cc1)Nc1ccc(OCC)cc1 | inactive
21 | O=C(O)/C=C/C(=O)Nc1ccc(S(=O)(=O)Nc2nccs2)cc1 | inactive
22 | CC(C)=CCC/C(C)=C/CC/C(C)=C/CC/C(C)=C/CC1=C(C)C(=O)c2ccccc2C1=O | inactive
23 | CO/N=C(\C(=O)N[C@@H]1C(=O)N2C(C(=O)O)=C(CSc3nc(C)c(CC(=O)O)s3)CS[C@H]12)c1csc(N)n1 | inactive
24 | COc1ccc(/C=C/C(=O)O)cc1 | inactive
25 | CO/N=C(\C(=O)N[C@@H]1C(=O)N2C(C(=O)[O-])=C(C[n+]3cccc4c3CCC4)CS[C@H]12)c1csc(N)n1 | inactive
26 | NCC1CCC(C(=O)O)CC1 (configuration not stated) | inactive
27 | CCN(CC)CCOC[C@H]1O[C@@H](O)[C@H](OCCN(CC)CC)[C@@H](O)[C@@H]1O | inactive
28 | CCC(=O)OC(OP(=O)(CCCCc1ccccc1)CC(=O)N1C[C@H](C2CCCCC2)C[C@H]1C(=O)O)C(C)C (some centres not stated) | inactive
29 | CC(C)=CCC/C(C)=C/CC/C(C)=C/CC/C=C(\C)CC/C=C(\C)CCC=C(C)C | inactive
30 | CCCCCCCCCC(=O)NO | inactive
31 | NCCO/C=C/[C@H](N)C(=O)O | inactive
32 | N=C(N)n1cccn1 | inactive
33 | Nc1c(CC(=O)O)cccc1C(=O)c1ccccc1 | inactive
34 | Cc1ccc(C(C)(C)c2ccc(C)cc2)cc1 | inactive
35 | CO[C@H]1C[C@H](O[C@H]2[C@H](C)[C@@H](O[C@@H]3O[C@H](C)C[C@H](N(C)C)[C@H]3O)[C@@H](C)C[C@]3(CO3)C(=O)[C@H](C)[C@@H](O)[C@@H](C)[C@@H](C)OC(=O)[C@@H]2C)O[C@@H](C)[C@@H]1O | inactive
36 | CC[C@H]1OC(=O)C[C@@H](O)[C@H](C)[C@@H](O[C@@H]2O[C@H](C)[C@@H](O[C@H]3C[C@@](C)(O)[C@@H](O)[C@H](C)O3)[C@H](N(C)C)[C@H]2O)[C@@H](CC=O)C[C@@H](C)C(=O)/C=C/C(C)=C/[C@@H]1CO[C@@H]1O[C@H](C)[C@@H](O)[C@@H](OC)[C@H]1OC | inactive
37 | O=C1c2c(O)cccc2[C@H]([C@@H]2O[C@H](CO)[C@@H](O)[C@H](O)[C@H]2O)c2cc(CO)cc(O)c21 | inactive
